In PubChem BioAssay AID588474 (The Scripps Research Institute Molecular Screening Center, 2011):
Unmarked numbers belong to inactive results. The source made the active and inactive calls.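 Rule for the calls: active = inhibition of at least 75% in the gel-based probe competition assay; inactive = inhibition below 75%.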

Molecular target: Platelet-activating factor acetylhydrolase (Mus musculus) (UniProt Q60963)
Test: mouse pPAFAH inhibitors, late-stage follow-up, orthogonal assay, biochemical, gel-based competitive ABPP, fluorescence (AID 588474)
Conditions: recombinant mouse pPAFAH, FP-Rh fluorescence, at 5 µM, hits give high values

Platelet-activating factor acetylhydrolase (Mus musculus), sequence (Q60963 whole entry, looked up): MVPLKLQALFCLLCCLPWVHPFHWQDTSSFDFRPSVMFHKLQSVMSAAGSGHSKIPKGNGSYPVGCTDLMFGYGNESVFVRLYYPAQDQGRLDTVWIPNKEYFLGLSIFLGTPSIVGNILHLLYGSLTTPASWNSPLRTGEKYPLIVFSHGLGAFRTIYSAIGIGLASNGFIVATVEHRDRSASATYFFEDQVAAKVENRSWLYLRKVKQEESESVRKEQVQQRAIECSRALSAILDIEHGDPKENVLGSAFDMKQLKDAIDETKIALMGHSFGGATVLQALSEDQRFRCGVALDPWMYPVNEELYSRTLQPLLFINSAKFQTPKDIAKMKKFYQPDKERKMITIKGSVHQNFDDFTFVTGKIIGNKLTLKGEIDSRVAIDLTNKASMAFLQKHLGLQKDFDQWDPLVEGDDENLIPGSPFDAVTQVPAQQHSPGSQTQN

## CN1C[C@H](CNC(=O)OCc2ccccc2)C[C@@H]2c3cccc4c3c(cn4C)C[C@H]21
  inhibition: 15%

## O=C(Oc1ccc([N+](=O)[O-])cc1)N1CCC(N2CCCCC2)CC1
  inhibition: 84% (active)

## CN(C)C(=O)Oc1noc2cc(Cl)ccc12
  inhibition: 99% (active)

## O=C(c1cccs1)c1cn(Cc2ccccc2Cl)c2ccccc12
  inhibition: 43%

## O=C(c1ccco1)c1cn(Cc2ccccc2Cl)c2ccccc12
  inhibition: 9%

## Cc1cc(C(=O)CS(=O)(=O)c2ccccc2)cc(C)c1OC(=O)N(C)C
  inhibition: 36%

## N#Cc1ccccc1Cn1cc(C(=O)c2ccccc2F)c2ccccc21
  inhibition: 8%

## NCCc1ccc(S(=O)(=O)F)cc1
  inhibition: 16%

## N#Cc1ccccc1Cn1cc(C(=O)c2cccs2)c2ccccc21
  inhibition: 44%
